Experimental data from PubChem BioAssay.
The source made the active and inactive calls.

Key:
[1] = tested on: Plasmodium falciparum Sir2 (PF13_0152, Sir2A); experiment: Plasmodium falciparum Sir2A binding compounds – biochemical, small-molecule microarray, 635 nm fluorescence, primary screen (AID 1098); settings: fluorescence 635 nm, higher = more signal;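 further: score merges spot fluorescence intensity with its signal-to-noise ratio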
[2] = probe aDKK1 binding to arrayed compounds – biochemical, biotinylated probe, 635/667 nm fluorescence, primary screen (AID 1099); settings: small-molecule microarray, higher = more signal;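 further: score merges 667nm spot fluorescence with signal to noise across triplicate slides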
[3] = probe aCHRDL2 binding to arrayed compounds – biochemical, biotinylated probe, 635/667 nm fluorescence, primary screen (AID 1100); settings: small-molecule microarray, higher = more signal
[4] = change in splice reporter luminescence, either direction, cell-based, HEK293, spliceosome inhibition project, primary screen (AID 1101); settings: HEK293 splicing luciferase reporter, 24 h, higher = more signal, called active from +8 up or from −8 down;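 further: HEK293 cells carrying a splicing-competent luciferase reporter gene; test concentration not given here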
[5] = target: Fibroblast growth factor 10 (Homo sapiens) (UniProt O15520); experiment: compounds binding fibroblast growth factor 10 – biochemical, small-molecule microarray, 635 nm fluorescence, primary screen (AID 1102); settings: FGF10 binding, fluorescence 635 nm, higher = more signal
Sequence of Fibroblast growth factor 10 (Homo sapiens) (O15520 whole entry, looked up): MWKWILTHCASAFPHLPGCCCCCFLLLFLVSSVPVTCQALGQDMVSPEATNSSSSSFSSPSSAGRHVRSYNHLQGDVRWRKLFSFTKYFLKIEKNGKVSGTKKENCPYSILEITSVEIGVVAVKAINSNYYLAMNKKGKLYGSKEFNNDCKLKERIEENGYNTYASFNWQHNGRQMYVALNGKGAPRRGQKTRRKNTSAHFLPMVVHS

[6] = tested on: glycogen synthase kinase-3 (GSK3A per assay name; protocol says GSK3B); experiment: compounds binding glycogen synthase kinase-3 – biochemical, small-molecule microarray, 635 nm fluorescence, GSK3A, primary screen (AID 1103); settings: fluorescence 635 nm, higher = more signal; further: the record names both GSK3A and GSK3B
[7] = target: Epidermal growth factor receptor (Homo sapiens) (UniProt P00533); experiment: compounds binding epidermal growth factor receptor – biochemical, small-molecule microarray, 635 nm fluorescence, primary screen (AID 1104); settings: EGFR binding, higher = more signal;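 further: score merges 667 nm emission intensity with spot signal to noise over triplicate slides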
Sequence of Epidermal growth factor receptor (Homo sapiens) (P00533 whole entry, looked up): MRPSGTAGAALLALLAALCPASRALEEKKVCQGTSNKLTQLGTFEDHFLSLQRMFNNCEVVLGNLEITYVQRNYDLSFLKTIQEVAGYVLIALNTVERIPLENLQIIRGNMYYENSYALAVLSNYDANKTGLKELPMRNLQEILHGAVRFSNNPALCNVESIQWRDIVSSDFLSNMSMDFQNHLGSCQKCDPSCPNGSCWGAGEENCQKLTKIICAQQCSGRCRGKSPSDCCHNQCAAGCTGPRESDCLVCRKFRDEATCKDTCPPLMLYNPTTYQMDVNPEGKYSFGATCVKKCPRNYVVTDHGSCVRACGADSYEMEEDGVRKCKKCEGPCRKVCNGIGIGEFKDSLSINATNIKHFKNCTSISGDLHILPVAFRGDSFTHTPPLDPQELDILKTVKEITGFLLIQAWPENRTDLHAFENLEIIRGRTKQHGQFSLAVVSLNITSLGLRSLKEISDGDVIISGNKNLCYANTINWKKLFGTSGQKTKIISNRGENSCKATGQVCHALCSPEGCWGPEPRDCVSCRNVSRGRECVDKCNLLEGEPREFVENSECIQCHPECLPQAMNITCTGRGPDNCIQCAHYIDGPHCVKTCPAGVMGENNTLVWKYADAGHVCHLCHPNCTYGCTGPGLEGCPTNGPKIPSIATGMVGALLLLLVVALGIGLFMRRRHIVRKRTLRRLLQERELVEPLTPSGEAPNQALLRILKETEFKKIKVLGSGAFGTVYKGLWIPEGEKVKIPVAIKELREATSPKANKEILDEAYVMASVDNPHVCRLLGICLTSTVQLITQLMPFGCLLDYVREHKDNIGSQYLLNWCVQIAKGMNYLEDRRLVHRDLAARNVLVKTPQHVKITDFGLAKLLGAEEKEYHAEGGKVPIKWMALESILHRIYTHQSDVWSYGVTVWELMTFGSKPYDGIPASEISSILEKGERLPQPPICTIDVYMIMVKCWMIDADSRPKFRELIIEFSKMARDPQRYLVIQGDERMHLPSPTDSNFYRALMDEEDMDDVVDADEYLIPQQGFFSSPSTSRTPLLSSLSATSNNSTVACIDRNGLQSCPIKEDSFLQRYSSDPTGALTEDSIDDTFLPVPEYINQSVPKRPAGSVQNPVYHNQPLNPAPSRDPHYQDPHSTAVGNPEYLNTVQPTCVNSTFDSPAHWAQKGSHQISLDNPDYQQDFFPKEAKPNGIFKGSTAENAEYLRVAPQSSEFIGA

[8] = target: Follistatin-related protein 3 (Homo sapiens) (UniProt O95633); experiment: compounds binding follistatin-related protein 3 – biochemical, small-molecule microarray, 635 nm fluorescence, primary screen (AID 1105); settings: FSTL3 binding, higher = more signal;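 further: score merges emission near 667 nm and signal to noise per printed spot across three slides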
Sequence of Follistatin-related protein 3 (Homo sapiens) (O95633 whole entry, looked up): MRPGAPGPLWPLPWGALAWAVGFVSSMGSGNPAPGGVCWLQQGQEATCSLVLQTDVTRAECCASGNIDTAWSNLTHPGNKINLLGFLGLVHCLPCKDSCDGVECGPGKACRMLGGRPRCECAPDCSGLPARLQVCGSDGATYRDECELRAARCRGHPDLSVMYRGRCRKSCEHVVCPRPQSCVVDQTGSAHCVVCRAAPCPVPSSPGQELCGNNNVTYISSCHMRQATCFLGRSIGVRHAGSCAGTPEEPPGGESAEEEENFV

[9] = target: Dickkopf-related protein 1 (Homo sapiens) (UniProt O94907); experiment: small molecules binding DKK1 protein – biochemical, small-molecule microarray, 635 nm fluorescence scan, primary screen (AID 1106); settings: higher = more signal;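 further: score merges emission near 667 nm with signal to noise over three replicate slides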
Sequence of Dickkopf-related protein 1 (Homo sapiens) (O94907 whole entry, looked up): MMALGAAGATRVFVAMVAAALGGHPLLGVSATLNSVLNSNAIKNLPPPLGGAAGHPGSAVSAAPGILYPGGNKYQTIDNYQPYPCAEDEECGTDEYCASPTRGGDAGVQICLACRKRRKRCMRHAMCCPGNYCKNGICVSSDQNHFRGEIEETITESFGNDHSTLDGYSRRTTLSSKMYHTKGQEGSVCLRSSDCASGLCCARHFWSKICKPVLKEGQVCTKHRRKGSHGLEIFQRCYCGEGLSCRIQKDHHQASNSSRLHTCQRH

[10] = tested on: Inhibin beta A chain (activin A); experiment: small molecules binding activin A – biochemical, small-molecule microarray, 635 nm fluorescence scan, primary screen (AID 1107); settings: INHBA, higher = more signal;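 further: mouse activin A protein probed at 4.33 µg/mL on printed slides; score merges bound-protein fluorescence near 667 nm with spot signal-to-noise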
[11] = tested on: Human papillomavirus type 1a protein E7 (residues 44-93); experiment: small molecules binding HPV E7 44-93 – biochemical, small-molecule microarray, residues 44-93, 635 nm fluorescence, primary screen (AID 1108); settings: fluorescence 635 nm, higher = more signal;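 further: E7 fragment applied at 1 µg/mL in TBST for 1 h at 4 C; score combines spot fluorescence with its signal to noise ratio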
[12] = hepatitis C replication reporter changes, two-sided – Huh7 cells, luciferase reporter, HCV replication inhibitor project, primary screen (AID 1109); settings: Huh7 HCV replicon luciferase reporter, 48 h; higher = more signal;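 further: huh7 hepatoma cells harbouring a luciferase neomycin HCV replicon reporter; luciferase luminescence as measure of HCV replicon replication; test concentration not given here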
[13] = target: Left-right determination factor 2 (Homo sapiens) (UniProt O00292); experiment: small molecules binding LEFTY2 protein – biochemical, small-molecule microarray, 635 nm fluorescence scan, primary screen (AID 1110); settings: higher = more signal
Sequence of Left-right determination factor 2 (Homo sapiens) (O00292 whole entry, looked up): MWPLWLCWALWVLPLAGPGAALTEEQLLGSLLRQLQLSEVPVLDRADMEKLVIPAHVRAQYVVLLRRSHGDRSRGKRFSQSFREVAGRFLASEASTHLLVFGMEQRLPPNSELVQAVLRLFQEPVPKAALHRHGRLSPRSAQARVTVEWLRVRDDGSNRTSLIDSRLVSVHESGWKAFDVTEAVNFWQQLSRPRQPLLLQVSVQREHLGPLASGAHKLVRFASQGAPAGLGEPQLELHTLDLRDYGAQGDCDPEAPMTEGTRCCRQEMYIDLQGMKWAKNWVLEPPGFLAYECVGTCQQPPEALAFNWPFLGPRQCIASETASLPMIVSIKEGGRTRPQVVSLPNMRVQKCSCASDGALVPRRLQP

[14] = target: Calmodulin-1 (Homo sapiens) (UniProt P0DP23); experiment: small molecules binding calmodulin-1 with EGTA – biochemical, small-molecule microarray, Cy5-labelled CALM1, profiling panel (AID 1111); settings: Cy5-CALM1 binding fluorescence, higher = more signal;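 further: labelled calmodulin applied in Tris saline Tween buffer holding calcium plus EGTA and DTT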
[15] = target: Calmodulin-1 (Homo sapiens) (UniProt P0DP23); experiment: small molecules binding Ca-loaded calmodulin-1 – biochemical, small-molecule microarray, Cy5-labelled CALM1, plus calcium, artefact control for SMM control-protein annotation, profiling panel (AID 1112); settings: Cy5-CALM1 binding fluorescence, higher = more signal;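 further: score merges spot fluorescence with signal to noise from triplicate slides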
[16] = probe aWnt5a binding to arrayed compounds – biochemical, biotinylated probe, 635/667 nm fluorescence, primary screen (AID 1113); settings: small-molecule microarray, higher = more signal;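 further: score merges 667 nm fluorescence intensity with signal-to-noise per printed feature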
[17] = probe aShh binding to arrayed compounds – biochemical, biotinylated probe, 635/667 nm fluorescence, primary screen (AID 1114); settings: small-molecule microarray, higher = more signal;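 further: probe is biotin-labelled aShh protein from a stem cell growth factor screen; measures binding of labelled protein to compounds printed on the slide; score merges feature fluorescence at 667 nm with signal-to-noise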
[18] = probe aNog binding to arrayed compounds – biochemical, biotinylated probe, 635/667 nm fluorescence, primary screen (AID 1115); settings: small-molecule microarray, higher = more signal;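 further: probe is biotinylated aNog protein used at 0.15 µg/mL for 1 h at 4 C; z-score combines 667 nm fluorescence of each spot with its signal to noise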
[19] = target: Torsin-1A-interacting protein 1 (Homo sapiens) (UniProt Q5JTV8); experiment: compound microarray binding of lysate hLAP1 – cell lysate, small-molecule microarray, COS7 lysate, 635/667 nm fluorescence, primary screen (AID 1116); settings: 635 nm fluorescence, higher = more signal
Sequence of Torsin-1A-interacting protein 1 (Homo sapiens) (Q5JTV8 whole entry, looked up): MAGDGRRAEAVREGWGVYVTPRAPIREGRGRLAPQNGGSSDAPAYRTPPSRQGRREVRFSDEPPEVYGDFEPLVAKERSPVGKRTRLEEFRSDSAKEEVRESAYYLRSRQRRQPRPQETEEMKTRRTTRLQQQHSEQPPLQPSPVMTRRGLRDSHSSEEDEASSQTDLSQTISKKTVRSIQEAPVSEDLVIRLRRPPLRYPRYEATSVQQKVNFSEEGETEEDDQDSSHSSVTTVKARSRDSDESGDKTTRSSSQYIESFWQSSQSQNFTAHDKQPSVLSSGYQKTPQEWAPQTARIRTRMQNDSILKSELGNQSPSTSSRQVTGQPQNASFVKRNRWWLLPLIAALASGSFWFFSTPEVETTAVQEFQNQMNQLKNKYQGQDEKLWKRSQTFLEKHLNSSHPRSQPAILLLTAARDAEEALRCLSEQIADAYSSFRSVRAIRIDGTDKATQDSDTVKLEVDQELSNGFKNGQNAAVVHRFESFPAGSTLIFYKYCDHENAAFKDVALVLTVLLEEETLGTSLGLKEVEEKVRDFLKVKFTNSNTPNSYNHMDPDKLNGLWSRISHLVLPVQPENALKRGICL

[20] = target: Alpha-bungarotoxin (Bungarus multicinctus) (UniProt P60615); experiment: compounds binding labelled alpha-BTX control protein – biochemical, small-molecule microarray, Alexa647 label, 635/667 nm fluorescence, artefact control for SMM control protein annotation, profiling panel (AID 1117); settings: alpha-BTX-A647 binding fluorescence, higher = more signal
Sequence of Alpha-bungarotoxin (Bungarus multicinctus) (P60615 whole entry, looked up): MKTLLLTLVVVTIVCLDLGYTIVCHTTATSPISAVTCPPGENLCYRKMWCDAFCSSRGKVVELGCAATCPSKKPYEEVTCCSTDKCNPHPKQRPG

Compound | composite z-score [1] | composite z-score [2] | composite z-score [3] | z-score [4] | composite z-score [5] | composite z-score [6] | composite z-score [7] | composite z-score [8] | composite z-score [9] | composite z-score [10] | composite z-score [11] | z-score [12] | composite z-score [13] | composite z-score [14] | composite z-score [15] | composite z-score [16] | composite z-score [17] | composite z-score [18] | composite z-score [19] | composite z-score [20]
C=C(COC)/C(=C/C[C@@H](OC(=O)c1ccncc1)c1ccc(CO)o1)c1cc(C(=O)OC)ccc1OC | 1.2 | 0.0709 | -0.623 | 0.804 (inactive) | 1.47 | 1.15 | 1.06 | 1.48 | 1.27 | 1.03 | 1.4 | -0.557 | 1.44 | 0.209 | -0.708 | 0.0077 | -0.138 | -0.18 | 0.877 | 0.702
C=C(COC)/C(=C/C[C@@H](OC(C)=O)c1ccc(OCCO)cc1)c1cnc2ccccc2c1 | 1.14 | -0.151 | 0.352 | -0.949 (inactive) | 1.57 | 0.369 | 0.824 | 1.49 | 1.25 | 1.7 | 0.487 | -1.19 | 0.989 | 0.263 | -0.731 | -0.0761 | 0.0557 | -0.1 | 0.174 | 1.63
O=C(CS)NCCCCCCNC(=O)[C@@H]1C[C@@H]2C(=O)N[C@@H](Cc3ccccc3)C(=O)N2[C@@H]1c1cccc(OCCO)c1 | 1.5 | -0.367 | 0.594 | 0.528 (inactive) | 1.32 | 1.34 | 0.557 | 1.26 | 0.859 | 0.382 | 1.39 | -0.698 | 0.934 | 0.309 | 0.414 | 0.0102 | 0.265 | 0.0637 | 0.585 | 1.2
[N-]=[N+]=NCc1ccccc1C[C@]1(C(=O)N2CCCCC2)N=C(c2ccc(OCCCO)cc2)O[C@H]1c1ccccc1N=[N+]=[N-] | 0.711 | 1.1 | 1.19 | -1.01 (inactive) | 0.55 | 0.998 | 0.26 | 0.308 | -0.5 | 1.36 | 1.41 | -2.92 | 0.0928 | 1.43 | 0.587 | 0.171 | 0.417 | 1.03 | 1.85 | 1.45
COc1cccc(-c2cccc(=O)o2)c1 | 1.37 | 0.956 | 0.513 | 0.742 (inactive) | 0.423 | -0.21 | 0.482 | 0.148 | 0.143 | 1.15 | -1.17 | 0.473 | 0.361 | -0.753 | -0.454 | 0.153 | 0.475 | 0.192 | 0.628 | 0.141
CCCC[C@H]1OB(O)C[C@H]2C1=C(COC)Cn1c(=O)n(-c3ccccc3)c(=O)n12 | -0.0483 | -0.383 | -0.738 | 0.271 (inactive) | 0.516 | 0.302 | 0.54 | 0.517 | 0.465 | 0.95 | 0.039 | -0.673 | 0.358 | -0.215 | -0.421 | -0.0792 | -0.0977 | 0.445 | 0.0892 | 0.0547
O=C(NCCO)C1=C[C@H](Oc2ccccc2I)[C@@H](O)[C@H](N(Cc2ccco2)C(=O)Cc2ccccc2)C1 | -0.012 | -0.223 | -0.453 | -0.0906 (inactive) | 0.556 | 0.349 | 0.508 | 0.468 | 0.431 | 0.497 | -0.0509 | 0.807 | 0.51 | -0.0916 | -0.671 | 0.0057 | -0.209 | 0.0129 | 0.591 | -0.0333
[N-]=[N+]=Nc1ccccc1[C@@H]1OC(c2ccc(OCCCO)cc2)=N[C@]1(Cc1ccccc1)C(=O)N1CCOCC1 | 0.839 | 1.05 | 1.11 | -1.15 (inactive) | 1.39 | 1.28 | 0.308 | 1.16 | 0.284 | 0.904 | 1.44 | -1.41 | 0.425 | 1.65 | 0.959 | 0.72 | 0.315 | 0.314 | 1.21 | 1.3
C=C[C@H](C)[C@@H](OC(=O)Nc1ccc(OC)cc1)c1ccc(O)c2ccccc12 | 0.408 | -0.398 | -0.083 | 2.41 (inactive) | -0.117 | -0.177 | -0.568 | 0.386 | 0.209 | 0.722 | -0.626 | -3.43 | -0.239 | -0.582 | -0.461 | -0.178 | 0.318 | 0.152 | 0.534 | -0.177
C=CCOC(=O)[C@H]1[C@@H]2C(=O)O[C@@H](c3ccccc3)[C@@H](c3ccccc3)N2[C@@H](c2ccc(OCCOC(=O)[C@@H]3C[C@@H]4C(=O)N[C@@H](CCCCNC(C)=O)C(=O)N4[C@@H]3c3ccc(O)cc3)cc2)[C@]12C(=O)Nc1ccccc12 | 1.65 | -0.208 | -0.187 | -0.0104 (inactive) | 0.768 | 1.3 | 0.673 | 1.28 | 0.783 | 0.152 | 1.32 | -0.413 | 0.515 | 1.72 | 0.365 | -0.0704 | 0.196 | 0.45 | 0.622 | 2.51
CN1C(=O)C2C=CC(C(O)c3ccco3)N(Nc3ccccc3)C2C1=O (stereo not given) | 0.307 | 0.44 | 0.338 | 0.883 (inactive) | 0.953 | 0.386 | 0.466 | 0.523 | 0.519 | 1.16 | 0.282 | 0.0751 | 0.232 | -0.276 | -0.833 | -0.0192 | 0.199 | -0.165 | 0.272 | 0.35
COC(=O)[C@H](Cc1ccccc1)N[C@@H](/C=C/C1CC1)[C@H](O)Cc1ccccc1 | 1.02 | -0.157 | 0.442 | 0.488 (inactive) | -0.865 | -0.637 | -0.463 | -0.862 | -0.429 | 0.437 | -0.431 | -0.95 | -0.517 | 0.125 | -0.736 | 0.454 | -0.309 | -0.349 | 0.729 | 0.342
